The source of these data is PubChem BioAssay AID2685 (National Center for Advancing Translational Sciences (NCATS), 2010).

Molecules are shown by their SMILES. The whole screen tested about 320,000 compounds, of which about 2,100 (0.66%) were called active. Inconclusive results (about 53%) are left out. The sample holds actives, similar compounds and a random draw of the others, so the mix is not that of the screen. Calls follow the shape of the dose curve; as a rule, active = well fitted inhibition curve with a large enough effect in the signal ratio, with a control signal flat (not every such curve was filed as active); inconclusive = small, poorly fitted or top-dose-only effect, or effect the other way, or a change in a side signal; inactive = flat fitted curve, though single readings scatter; the % refers to the signal ratio.
Potency is read from the fitted curve at half-maximal effect.

The nature of the experiment: qHTS Assay for Lipid Storage Modulators in Drosophila S3 Cells.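 As to cell number change: cells counted by Cell Tracker Red CMTPX staining in the red channel.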 As to lipid storage change, negative = inhibition: % is scaled to controls: 0 for no effect and ±100 for the full control effect. Particulars: BODIPY lipid droplet fluorescence, 18-24 h, cells fed with added oleic acid; cell number change: measured here: cell count max response; series mostly up to 46.1 µM; lipid storage change, negative = inhibition: at the top concentration. Put shortly: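 Drosophila S3 cells loaded with oleic acid (400 uM, as added) and compounds at several concentrations; lipid droplets imaged by 488-nm laser-scanning cytometry, 500–530 nm intensity and object ratio to cell channel. Percent activity normalized to 20 uM Triacsin C.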
Turning to `Cc1ccc(OCC(O)CN2CCN(c3ccccc3)CC2)cc1` (centres undefined), the call was inactive and the cell number change came to -26.7%.

As to `O=C(COc1ccc(F)cc1)NCCCn1ccnc1`, the Potency is 25.9 µM (active) and the cell number change came out at -6.85%.

As for `CCCSC1=N/C(=C\c2ccc([N+](=O)[O-])o2)C(=O)S1`, the “lipid storage change, negative = inhibition” value was 17.3% (inactive) and the cell number change was 18.4%.

For the compound `O=C(Nc1nccs1)c1ccc(-c2ccc(F)cc2)o1`, the “lipid storage change, negative = inhibition” value is 2.16% (inactive) and the cell number change was 0.674%.

Regarding `O=C(c1cc(-c2ccc3c(c2)OCO3)on1)N1CCN(c2ccc(F)cc2)CC1`, the “lipid storage change, negative = inhibition” value is 17.2% (inactive) and the cell number change was 27.5%.

For `CCOC(=O)C1CCCCN1Cc1ccc(C(F)(F)F)cc1` (centres undefined), the Potency is 6.51 µM (active) and the cell number change is -25.6%.

Regarding `CC(C(=O)Nc1ccc2nccnc2c1)N1C(=O)C2C3C=CC(C3)C2C1=O` (centres undefined), the “lipid storage change, negative = inhibition” value was 6.01% (inactive) and the cell number change was 0.122%.

As to `COc1cc(/C=C2\C(=O)N(C)C(=S)N2C)ccc1O`, the “lipid storage change, negative = inhibition” value is 2.76% (inactive) and the cell number change amounted to -9.16%.

As to `N=c1c(C(=O)NCCN2CCOCC2)cc2c(=O)n3ccccc3nc2n1CCc1ccccc1`, the result was inactive and the cell number change came out at 15.8%.

For the compound `CCc1cc(C(=O)OC)c(NC(=O)CN2CCN(C(=O)c3ccco3)CC2)s1`, the outcome was inactive and the cell number change came out at 13.8%.

`Cc1ccc(C(=O)NNC(=O)CSc2nnc3c(n2)[nH]c2ccc(F)cc23)cc1`: the “lipid storage change, negative = inhibition” value was 3.4% (inactive) and the cell number change was found to be 6.2%.

On to `Cc1cccc(NC(=O)c2ccc(NCCc3ccccc3)c([N+](=O)[O-])c2)c1`, for which the Potency is 16.4 µM (active) and the cell number change is 11.4%.

For the compound `CCOc1ccccc1N=C1SC(CC(=O)Nc2ccc(OC)cc2OC)C(=O)N1CCC1=CCCCC1` (centres undefined), the Potency was 25.9 µM (active) and the cell number change is -18.8%.

In the case of `CCc1cccc(NC(=O)c2sc3nc4n(c(=O)c3c2C)CCC4)c1`, the Potency was 5.8 µM (active) and the cell number change is -22.1%.

For the compound `O=C1C(Cc2ccc(O)cc2)NC(=S)N1C1CCCCC1` (centres undefined), the “lipid storage change, negative = inhibition” value is -15.9% (inactive) and the cell number change was 9.32%.

Take `O=C(/C=C/c1cccc([N+](=O)[O-])c1)N1CCOCC1`: the “lipid storage change, negative = inhibition” value was 11.4% (inactive).

As for `CCOc1cc(CNCCCN2CCOCC2)ccc1OCC(=O)Nc1cccc2ccccc12`, the outcome was inactive and the cell number change is 9%.

Consider `CCN(CC#CCC(O)(c1ccccc1)c1ccccc1)C(C)C`, for which the “lipid storage change, negative = inhibition” value was -6.31% (inactive) and the cell number change was found to be 1.67%.

For the compound `Cc1nn(CC(=O)Nc2ccc(N(C)C)cc2)c(C)c1[N+](=O)[O-]`, the call was inactive and the cell number change is -14.5%.

For the compound `COc1ccccc1Oc1nc([N+](=O)[O-])nn1CC(N)=O`, the “lipid storage change, negative = inhibition” value was 22.6% (inactive) and the cell number change came to -6.43%.

As to `CCS(=O)(=O)Nc1ccc(C2=NN(S(=O)(=O)c3ccc(F)cc3)C(c3ccco3)C2)cc1` (centres undefined), the “lipid storage change, negative = inhibition” value was -3.66% (inactive) and the cell number change is 4.44%.

As for `Cc1cccc(CNC(=O)c2cc(S(=O)(=O)N3CCOCC3)cn2C)c1`, the call was inactive and the cell number change was 14.6%.

`Cc1c(C)n(C)c2ccc(C(=O)NCCCN3CCN(c4ccc(F)cc4)CC3)cc12`: the “lipid storage change, negative = inhibition” value was 8.52% (inactive) and the cell number change was 4.18%.

In the case of `CCC(=O)Nc1c2c(nn1-c1ccc(OC)cc1)CS(=O)C2` (centres undefined), the call was inactive and the cell number change came out at -17%.

Take `NC(=O)N/N=C/c1cn(-c2ccccc2)nc1-c1ccccc1`: the “lipid storage change, negative = inhibition” value was 13.8% (inactive) and the cell number change came out at 15.1%.

In the case of `CCn1c(C)[n+](CC)c2ccc(S(=O)(=O)N(C)C)cc21`, the “lipid storage change, negative = inhibition” value is 2.28% (inactive) and the cell number change is 4.86%.

In the case of `COCCNC(=O)Cn1c(=O)n(CCCC(=O)NCc2ccc3c(c2)OCO3)c(=O)c2sccc21`, the outcome was inactive and the cell number change was 7.14%.

Regarding `CCCCC[n+]1ccn(C2=C([O-])c3ccccc3C(=O)/C2=N\S(=O)(=O)c2ccc(Br)cc2)c1`, the “lipid storage change, negative = inhibition” value was -3.49% (inactive).

Consider `O=C(CCC1CCCN(C(=O)c2ccc3c(c2)OCO3)C1)N1CCN(c2ccccn2)CC1` (centres undefined), for which the “lipid storage change, negative = inhibition” value was 17.9% (inactive) and the cell number change amounted to -1.56%.

Consider `CC1(C)CC(C(CC(=O)Nc2nccs2)c2ccccc2)CCO1` (centres undefined), for which the outcome was inactive and the cell number change came to -3.73%.

With `COc1ccc(-n2c(C)cc(/C=C3\SC(=S)N(Cc4ccco4)C3=O)c2C)cc1`, the “lipid storage change, negative = inhibition” value was -4.8% (inactive) and the cell number change was found to be -10.6%.

Take `Cc1sc2nc(-c3cccs3)oc(=O)c2c1C`: the “lipid storage change, negative = inhibition” value was 0.745% (inactive) and the cell number change is 5.53%.

For `CCc1nn(CCCC(=O)NCc2ccco2)c(=O)c2cc3occc3n12`, the call was inactive and the cell number change is -6.49%.

Regarding `O=C(NC1CCCCC1)C(c1ccc(F)cc1)N(Cc1ccco1)C(=O)Cn1nnc2ccccc21` (centres undefined), the Potency is 16.4 µM (active) and the cell number change was 19.8%.

For `CCc1ccc(NC(=O)C(=S)NC2CCCCC2)cc1`, the call was inactive and the cell number change came out at 1.88%.

For `COc1ccc(C(=O)c2sc(Nc3ccccc3)c(C(=O)Nc3ccc(OC)c(OC)c3)c2N)cc1`, the “lipid storage change, negative = inhibition” value was 9.9% (inactive) and the cell number change is -20%.

In the case of `CCOC(=O)c1ccc(NC(=S)NNC(=O)c2cc(-c3cccnc3)nc3ccccc23)cc1`, the “lipid storage change, negative = inhibition” value is -22.8% (inactive) and the cell number change was found to be -10.9%.

Take `Cc1ccc(C(=O)Nc2cccc(C(=O)NC3CCCC3)c2)cc1`: the Potency was 14.6 µM (active) and the cell number change was determined as 21.4%.

`Cc1cccc(OC2CCN(Cc3c(C(=O)N4CCCC4)nc4ccccn34)CC2)c1`: the “lipid storage change, negative = inhibition” value is 28.5% (inactive) and the cell number change is 17.9%.

On to `O=C(Nc1cccc2ccccc12)c1cccc(F)c1`, for which the “lipid storage change, negative = inhibition” value is 18.6% (inactive) and the cell number change is -3.54%.

For the compound `O=C(COC(=O)c1ccccn1)Nc1c(Cl)cccc1Cl`, the Potency was 16.4 µM (active) and the cell number change was -5.33%.

In the case of `O=C(O)c1ccc(CSc2nnc(-c3ccco3)o2)cc1`, the Potency is 1.84 µM (active).

Consider `COC(C(=O)Nc1ccnn1C1CCN(Cc2nccs2)CC1)c1ccccc1` (centres undefined), for which the Potency was 18.4 µM (active) and the cell number change was -27.2%.

`CCOC(=O)COc1ccc(S(=O)(=O)Nc2ccc(C)cc2)cc1`: the call was inactive and the cell number change was determined as 11.3%.

As for `CS(=O)(=O)c1ccc(C(=O)NCc2ccccc2F)cc1`, the “lipid storage change, negative = inhibition” value is 4.1% (inactive) and the cell number change is 16.1%.

Take `O=C(CNC(=O)c1ccco1)OCC(=O)c1ccc(Cl)cc1`: the “lipid storage change, negative = inhibition” value was -4.23% (inactive) and the cell number change turned out to be 3.11%.
